PubChem BioAssay (NCATS)
Results filed as inconclusive are left out. Calls of active or inactive are those of the source. Calls follow the shape of the dose curve; as a rule, active = well fitted curve in the direction sought with a large enough effect; inconclusive = small, poorly fitted or top-dose-only effect, or another doubt; inactive = no such curve, though single readings can be large; an effect the other way counts as inactive or inconclusive.

How the values were obtained:
MCC-13 = experiment: qHTS assay to identify novel small-molecules to repurpose for Merkel cell carcinoma treatment (AID 1296009); conditions: MCC and control cell lines, CellTiter-Glo viability, 72 h; series mostly up to 46 µM; also: nearly all actives have a fitted effect of over 60% in size
In short: (§1)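 After compound transfer in DMSO, plates were kept 72 hr at 37 degree celsius. Luminescent ATP signal from CellTiter-Glo served as viability measure, normalized against DMSO and no-cell controls.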

MCC-26 = experiment: as above; conditions: MCC and control cell lines, CellTiter-Glo viability, 72 h; series mostly up to 46 µM
In short: as §1

MKL-1 = experiment: as above; conditions: MCC and control cell lines, CellTiter-Glo viability, 72 h; series mostly up to 46 µM
In short: as §1

MKL-2 = experiment: as above; conditions: MCC and control cell lines, CellTiter-Glo viability, 72 h; series mostly up to 46 µM
In short: as §1

UISO = experiment: as above; conditions: MCC and control cell lines, CellTiter-Glo viability, 72 h; series mostly up to 46 µM
In short: as §1

WaGa = experiment: as above; conditions: MCC and control cell lines, CellTiter-Glo viability, 72 h; series mostly up to 46 µM
In short: as §1

C33A = experiment: Primary qHTS to identify gynecologic anti-cancer compounds using libraries of approved drugs and bioactive compounds (AID 1345084); conditions: Gynecologic cancer cell panel viability, ATPlite luminescence, 48 h; series mostly up to 57.5 µM; also: nearly all actives have a fitted effect of over 55% in size
In short: (§2)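 Five-concentration response, 48 h; readout is ATP-driven luciferase luminescence.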

CAOV3 = experiment: as above; conditions: Gynecologic cancer cell panel viability, ATPlite luminescence, 48 h; series mostly up to 57.5 µM
In short: as §2

CASKI = experiment: as above; conditions: Gynecologic cancer cell panel viability, ATPlite luminescence, 48 h; series mostly up to 57.5 µM
In short: as §2

Es-2 = experiment: as above; conditions: Gynecologic cancer cell panel viability, ATPlite luminescence, 48 h; series mostly up to 57.5 µM
In short: as §2

HeLa = experiment: as above; conditions: Gynecologic cancer cell panel viability, ATPlite luminescence, 48 h; series mostly up to 57.5 µM
In short: as §2

Hek293T = experiment: as above; conditions: Gynecologic cancer cell panel viability, ATPlite luminescence, 48 h, control line for the selectivity index; series mostly up to 57.5 µM
In short: as §2

JEG-3 = experiment: as above; conditions: Gynecologic cancer cell panel viability, ATPlite luminescence, 48 h; series mostly up to 57.5 µM
In short: as §2

OV90 = experiment: as above; conditions: Gynecologic cancer cell panel viability, ATPlite luminescence, 48 h; series mostly up to 57.5 µM
In short: as §2

PA-1 = experiment: as above; conditions: Gynecologic cancer cell panel viability, ATPlite luminescence, 48 h; series mostly up to 57.5 µM
In short: as §2

SKOV3 = experiment: as above; conditions: Gynecologic cancer cell panel viability, ATPlite luminescence, 48 h; series mostly up to 57.5 µM
In short: as §2

Tov-21-G = experiment: as above; conditions: Gynecologic cancer cell panel viability, ATPlite luminescence, 48 h; series mostly up to 57.5 µM
In short: as §2

Tov112D = experiment: as above; conditions: Gynecologic cancer cell panel viability, ATPlite luminescence, 48 h; series mostly up to 57.5 µM
In short: as §2

[1] = Drug repurposing screens with cells derived from glioblastoma tumor samples (AID 1345199); conditions: GBM patient neurospheres viability, ATP luminescence, 48 h; also: nearly all actives have a fitted effect of over 40% in size
In short: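 Four patient lines of CD133+ GBM neurospheres were screened at several concentrations; hits were retested in those lines plus three slower-growing GBM lines, using 48-hour treatment and ATP-based viability.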

[2] = at 45.9 µM (top of the series), tumour line B
[3] = at 45.9 µM (top of the series), tumour line D
[4] = at 46 µM (top of the series), tumour line A
[5] = at 46.1 µM (top of the series), tumour line C
% is scaled to controls: 0 for no effect and ±100 for the full control effect; potency is read from the fitted curve at half-maximal effect.

COc1cc(/C=C/C(=O)O[C@H]2CC[C@]34C[C@]35CC[C@]3(C)[C@@H]([C@H](C)CCC=C(C)C)CC[C@@]3(C)[C@@H]5CC[C@H]4C2(C)C)ccc1O
inactive: Potency (MCC-13) | Potency (MCC-26) | Potency (MKL-1) | Potency (MKL-2) | Potency (UISO) | Potency (WaGa) | Potency (C33A) | Potency (CAOV3) | Potency (CASKI) | Potency (Es-2) | Potency (HeLa) | Potency (Hek293T) | Potency (JEG-3) | Potency (OV90) | Potency (PA-1) | Potency (SKOV3) | Potency (Tov-21-G) | Potency (Tov112D) | activity, negative = cell killing [1, 2] -21.5% | activity, negative = cell killing [1, 3] -21.3% | activity, negative = cell killing [1, 4] -29.3% | activity, negative = cell killing [1, 5] -22.4%

C#C[C@]1(O)CC[C@H]2[C@@H]3CCC4=CC(=O)CC[C@@H]4[C@H]3CC[C@@]21C
inactive: Potency (MCC-13) | Potency (MCC-26) | Potency (MKL-1) | Potency (MKL-2) | Potency (UISO) | Potency (WaGa) | Potency (C33A) | Potency (CAOV3) | Potency (CASKI) | Potency (Es-2) | Potency (Hek293T) | Potency (JEG-3) | Potency (SKOV3) | Potency (Tov-21-G) | Potency (Tov112D) | activity, negative = cell killing [1, 2] -9.83% | activity, negative = cell killing [1, 3] 3.81% | activity, negative = cell killing [1, 5] -18.8%
active: Potency (HeLa) 3550 nM | Potency (PA-1) 17800 nM

CN=C(NC#N)NCCSCc1csc(N=C(N)N)n1
inactive: Potency (MCC-13) | Potency (MCC-26) | Potency (MKL-1) | Potency (MKL-2) | Potency (UISO) | Potency (WaGa) | Potency (C33A) | Potency (CAOV3) | Potency (CASKI) | Potency (Es-2) | Potency (HeLa) | Potency (JEG-3) | Potency (OV90) | Potency (PA-1) | Potency (SKOV3) | Potency (Tov-21-G) | Potency (Tov112D) | activity, negative = cell killing [1, 2] -9.85% | activity, negative = cell killing [1, 3] 14.9% | activity, negative = cell killing [1, 4] -18.5% | activity, negative = cell killing [1, 5] -6.9%

Oc1c(I)cc(I)c2cccnc12
inactive: Potency (MCC-13) | Potency (MCC-26) | Potency (C33A) | Potency (CAOV3) | Potency (CASKI) | Potency (HeLa) | Potency (Hek293T) | Potency (JEG-3) | Potency (OV90) | Potency (SKOV3) | Potency (Tov112D)
active: Potency (MKL-1) 18800 nM | Potency (MKL-2) 11900 nM

CCN(CCCc1ccccc1)CCCc1ccccc1
active: Potency (OV90) 28200 nM | Potency ([1]; tumour line A) 5010 nM
inactive: Potency (MCC-13) | Potency (MCC-26) | Potency (MKL-1) | Potency (UISO) | Potency (WaGa) | Potency (C33A) | Potency (CASKI) | Potency (Es-2) | Potency (HeLa) | Potency (Hek293T) | Potency (JEG-3) | Potency (PA-1) | Potency (SKOV3) | Potency (Tov-21-G) | Potency (Tov112D) | activity, negative = cell killing ([1]; at 20 µM (top of the series), tumour line C) -18.9% | activity, negative = cell killing ([1]; at 21.2 µM (top of the series), tumour line B) 2.05%

C[C@]12CCC(=O)C=C1[C@@H]1C[C@@H]1[C@H]1[C@@H]3[C@@H]4C[C@@H]4[C@@]4(CCC(=O)O4)[C@@]3(C)CC[C@@H]12
active: Potency (HeLa) 3550 nM
inactive: Potency (MCC-13) | Potency (MCC-26) | Potency (MKL-1) | Potency (MKL-2) | Potency (CAOV3) | Potency (CASKI) | Potency (Es-2) | Potency (Hek293T) | Potency (JEG-3) | Potency (SKOV3) | Potency (Tov-21-G) | Potency (Tov112D) | activity, negative = cell killing [1, 2] -20.2% | activity, negative = cell killing [1, 3] -9.23% | activity, negative = cell killing [1, 5] -0.55%

CC(=O)Oc1ccc(C(c2ccc(OC(C)=O)cc2)c2ccccn2)cc1
inactive: Potency (MCC-13) | Potency (MCC-26) | Potency (MKL-1) | Potency (MKL-2) | Potency (WaGa) | Potency (C33A) | Potency (CAOV3) | Potency (Es-2) | Potency (Hek293T) | Potency (JEG-3) | Potency (PA-1) | Potency (SKOV3) | activity, negative = cell killing [1, 2] -5.88% | activity, negative = cell killing [1, 3] -3.54% | activity, negative = cell killing [1, 4] -29.3%

CNCC[C@@H](Oc1ccccc1C)c1ccccc1
inactive: Potency (MCC-13) | Potency (MCC-26) | Potency (MKL-1) | Potency (MKL-2) | Potency (UISO) | Potency (WaGa) | Potency (C33A) | Potency (CAOV3) | Potency (CASKI) | Potency (HeLa) | Potency (Hek293T) | Potency (JEG-3) | Potency (OV90) | Potency (PA-1) | Potency (Tov112D)

Cc1c(C(C)C)c(=O)n(-c2ccccc2)n1C
inactive: Potency (MCC-13) | Potency (MCC-26) | Potency (MKL-1) | Potency (MKL-2) | Potency (UISO) | Potency (WaGa) | Potency (C33A) | Potency (CASKI) | Potency (HeLa) | Potency (Hek293T) | Potency (JEG-3) | Potency (OV90) | Potency (PA-1) | Potency (SKOV3) | Potency (Tov-21-G) | Potency (Tov112D) | activity, negative = cell killing [1, 2] -4.08% | activity, negative = cell killing [1, 3] -9.96% | activity, negative = cell killing [1, 4] -22.1% | activity, negative = cell killing [1, 5] -13.8%

COc1cccc2c1C(=O)c1c(O)c3c(c(O)c1C2=O)C[C@@](O)(C(C)=O)C[C@@H]3O[C@H]1C[C@H](N)[C@H](O)[C@H](C)O1
active: Potency (MCC-13) 1060 nM | Potency (MCC-26) 944 nM | Potency (MKL-1) 23.7 nM | Potency (MKL-2) 10.6 nM | Potency (UISO) 211 nM | Potency (WaGa) 23.7 nM | Potency (C33A) 631 nM | Potency (CASKI) 708 nM | Potency (Es-2) 708 nM | Potency (HeLa) 4470 nM | Potency (OV90) 1260 nM | Potency (Tov112D) 398 nM

Cc1c(C)n(CCN(C)C)c2ccc(C(=O)OCCN(C)C)cc12
inactive: Potency (MCC-13) | Potency (MCC-26) | Potency (MKL-1) | Potency (MKL-2) | Potency (UISO) | Potency (C33A) | Potency (CAOV3) | Potency (CASKI) | Potency (Es-2) | Potency (HeLa) | Potency (Hek293T) | Potency (JEG-3) | Potency (Tov-21-G) | Potency (Tov112D) | activity, negative = cell killing [1, 5] -23.7%
active: Potency ([1]; tumour line A) 10000 nM

NC(CO)(CO)CO
inactive: Potency (MCC-13) | Potency (MCC-26) | Potency (MKL-1) | Potency (MKL-2) | Potency (UISO) | Potency (WaGa) | Potency (C33A) | Potency (CASKI) | Potency (Es-2) | Potency (HeLa) | Potency (Hek293T) | Potency (JEG-3) | Potency (OV90) | Potency (PA-1) | Potency (SKOV3) | Potency (Tov-21-G) | Potency (Tov112D) | activity, negative = cell killing [1, 2] -1.58% | activity, negative = cell killing [1, 3] 6.44% | activity, negative = cell killing [1, 4] -13.6% | activity, negative = cell killing [1, 5] 0.171%

Cc1ncc(CSSCc2cnc(C)c(O)c2CO)c(CO)c1O
inactive: Potency (MCC-13) | Potency (MCC-26) | Potency (MKL-1) | Potency (MKL-2) | Potency (UISO) | Potency (WaGa) | Potency (C33A) | Potency (CASKI) | Potency (Es-2) | Potency (HeLa) | Potency (Hek293T) | Potency (JEG-3) | Potency (OV90) | Potency (PA-1) | Potency (SKOV3) | Potency (Tov-21-G) | Potency (Tov112D) | activity, negative = cell killing [1, 2] -0.0133% | activity, negative = cell killing [1, 3] -10.6% | activity, negative = cell killing [1, 5] 3.55%
